Results reported in PubChem BioAssay (Tox21).
Where “and” joins values, the source holds several entries; their conditions need not be identical. Equal values may be shown once. Results filed as inconclusive are left out. Calls of active or inactive are those of the source. Unless noted, calls follow the shape of the dose curve; as a rule, active = well fitted curve in the direction sought with a large enough effect in the repeat runs; inconclusive = weak or mixed curves; inactive = no such curve, though single readings can be large; an effect the other way counts as inactive or inconclusive.

How the values were obtained:
[1] = qHTS assay to identify small molecule agonists of the hypoxia (HIF-1) signaling pathway - cell viability counter screen (AID 1224844; calls by dose curve; also: nearly all actives have a fitted effect of over 50% in size; also: potency is read from the fitted curve at half-maximal effect)
Summary of the method: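 Tox21 10K compounds were added to HRE-bla ME-180 cells (0.5% dialyzed FBS) and incubated 17 hrs at 37C; ATP-based CellTiter-Glo luminescence then reported cell viability in the same wells.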

[2] = qHTS assay to identify small molecule agonists of H2AX (AID 1224845; active = well fitted activation curve with a large enough effect in the signal ratio in the repeat runs, not every such curve was filed as active; the % refers to the signal ratio)
Summary of the method: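 Wild-type CHO-K1 cells plated overnight, then exposed 3 hr at 37C to compounds at 15 concentrations (0.76% DMSO). Lysed, then HTRF anti-pH2AX(S139)-cryptate/anti-H2AX-d2 detection after 24 hr at room temperature; emissions 665 and 620 nm.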

[3] = qHTS assay to identify small molecule agonists of the hypoxia (HIF-1) signaling pathway (AID 1224846; active = well fitted activation curve with a large enough effect in the signal ratio in the repeat runs, not every such curve was filed as active; the % refers to the signal ratio)
Summary of the method: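 Steps: seed ME-180 HRE-bla cells (2,000/well, 0.5% dialyzed FBS); incubate 5 hrs at 37C; pin-transfer compounds or DMSO; incubate 17 hrs; add LiveBLAzer B/G substrate CCF4-AM; measure reporter activation by FRET.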

[4] = qHTS assay to identify small molecule antagonists of the estrogen related receptor (ERR) signaling pathway from Tox21 library (AID 1224848); also: nearly all actives have a fitted effect of over 50% in size; also: potency is read from the fitted curve at half-maximal effect
Summary of the method: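 Cells: ERR line, 2,000/well; 6 h preincubation 37 C/5% CO2. Cpd in DMSO via pin tool; 18 h, 37 C. ONE-Glo, 30 min RT, luminescence.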

[5] = qHTS assay to identify small molecule agonists of the estrogen related receptor (ERR) signaling pathway from Tox21 library (AID 1224849; calls by dose curve; also: nearly all actives have a fitted effect of over 15% in size); conditions: ERR reporter cell line, ONE-Glo luciferase, 18 h; at 92.4 µM (top of the series)
Summary of the method: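 Agonist signal is luciferase luminescence from an ERR reporter cell line treated 18 h at 37 C with DMSO-dissolved compounds, read 30 min after ONE-Glo addition at room temperature.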

[6] = qHTS RealTime-Glo MT Cell Viability Assay in HepG2 cells - 24 hour (AID 1224867); also: nearly all actives have a fitted effect of over 50% in size
Summary of the method: (§1)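 Cells + NanoLuc/prosubstrate dispensed (600 cells/well) → 5 h at 37 C/5% CO2 → compounds in DMSO transferred → 40 h incubation at 37 C, luminescence read at 0, 8, 16, 24, 32, 40 h.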

[7] = A CellTox Green Cytotoxicity Assay to monitor cytotoxicity in HEK293 cells - 0 hour (AID 1224869); also: nearly all actives have a fitted effect of over 50% in size
Summary of the method: (§2)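 Cytotoxicity was tracked continuously in HEK293 cells by a DNA-binding dye excluded from viable cells. Compounds were transferred in DMSO 5 h after seeding; fluorescence was recorded at intervals up to 40 h.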

[8] = qHTS RealTime-Glo MT Cell Viability Assay in HepG2 cells - 40 hour (AID 1224870); also: nearly all actives have a fitted effect of over 50% in size
Summary of the method: (§3)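 HepG2 cells mixed with RealTime-Glo MT reagents (NanoLuc plus cell-permeant prosubstrate) were seeded at 600 cells/well, incubated 5 h at 37 C/5% CO2, then pinned with compounds in DMSO; nonlytic luminescence tracked viability during 40 h treatment.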

[9] = A CellTox Green Cytotoxicity Assay to monitor cytotoxicity in HEK293 cells - 40 hour (AID 1224871); also: nearly all actives have a fitted effect of over 45% in size
Summary of the method: as §2

[10] = qHTS RealTime-Glo MT Cell Viability Assay in HEK293 cells - 16 hour (AID 1224872); also: nearly all actives have a fitted effect of over 50% in size; also: potency is read from the fitted curve at half-maximal effect
Summary of the method: (§4)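 Tox21 10K qHTS, HEK293, 600 cells/well, RealTime-Glo reagent co-dispensed with cells; 5 h preincubation, compound by pintool, 37 C, luminescence at 0–40 h.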

[11] = qHTS RealTime-Glo MT Cell Viability Assay in HepG2 cells - 8 hour (AID 1224873); also: nearly all actives have a fitted effect of over 55% in size
Summary of the method: as §3

[12] = qHTS RealTime-Glo MT Cell Viability Assay in HEK293 cells - 40 hour (AID 1224874); conditions: RealTime-Glo luminescence; max response: stronger effect = lower value; also: nearly all actives have a fitted effect of over 50% in size; also: potency is read from the fitted curve at half-maximal effect
Summary of the method: (§5)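 Nonlytic bioluminescent viability monitoring. HEK293 at 600 cells/well with reagent; 5 h settle; compound transfer by pintool; plates held at 37 C and read at set time points.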

[13] = A CellTox Green Cytotoxicity Assay to monitor cytotoxicity in HEK293 cells - 24 hour (AID 1224875); also: nearly all actives have a fitted effect of over 45% in size
Summary of the method: as §2

[14] = A CellTox Green Cytotoxicity Assay to monitor cytotoxicity in HepG2 cells - 16 hour (AID 1224876); also: nearly all actives have a fitted effect of over 45% in size
Summary of the method: (§6)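 Real-time, homogeneous cytotoxicity readout: dead-cell DNA staining by CellTox Green in HepG2 monolayers, fluorescence measured at timed intervals up to 40 h of continuous compound exposure.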

[15] = qHTS RealTime-Glo MT Cell Viability Assay in HepG2 cells - 32 hour (AID 1224877); also: nearly all actives have a fitted effect of over 55% in size
Summary of the method: as §1

[16] = A CellTox Green Cytotoxicity Assay to monitor cytotoxicity in HepG2 cells - 24 hour (AID 1224878); also: nearly all actives have a fitted effect of over 45% in size; also: potency is read from the fitted curve at half-maximal effect
Summary of the method: as §6

[17] = A CellTox Green Cytotoxicity Assay to monitor cytotoxicity in HepG2 cells - 40 hour (AID 1224879); also: nearly all actives have a fitted effect of over 40% in size; also: potency is read from the fitted curve at half-maximal effect
Summary of the method: as §6

[18] = qHTS RealTime-Glo MT Cell Viability Assay in HEK293 cells - 0 hour (AID 1224880)
Summary of the method: as §5

[19] = qHTS RealTime-Glo MT Cell Viability Assay in HEK293 cells - 32 hour (AID 1224868)
Summary of the method: as §4

[20] = qHTS assay to identify small molecule agonists of H2AX - cell viability counter screen (AID 1224847; calls by dose curve; also: top concentration of the series differs between compounds; nearly all actives have a fitted effect of over 30% in size)
Summary of the method: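 We seed wild-type CHO-K1 cells overnight, treat them for 3 hr at 37C with compounds in 15-concentration series, and quantify remaining viability by CellTiter-Glo luminescence.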
% is scaled to controls: 0 for no effect and ±100 for the full control effect.

C=C(C)C(=O)OCCCCOC(=O)C(=C)C
inactive: Potency [1] | Potency [2] | outcome [3] | Potency [4] | activity change, positive = activation [5] 2.2% | Potency [6] | Potency [7] | Potency [8] | Potency [9] | Potency [10] | Potency [11] | max response [12] 5.43% | Potency [13] | Potency [14] | Potency [15] | Potency [16] | Potency [17] | outcome [18]

CCCN(CCOc1c(Cl)cc(Cl)cc1Cl)C(=O)n1ccnc1
active: Potency [4] 15.7 µM and 24.3 µM | Potency [10] 22.3 µM and 27.5 µM | Potency [12] 19.9 µM and 27.5 µM | Potency [17] 43.6 µM
inactive: Potency [1] | Potency [2] | outcome [3] | activity change, positive = activation [5] -62.9% and -57.3% | Potency [6] | Potency [7] | Potency [8] | Potency [9] | Potency [11] | Potency [13] | Potency [14] | Potency [15] | Potency [16] | outcome [18]

CON(C)C(=O)Nc1ccc(Cl)cc1
inactive: Potency [1] | Potency [2] | outcome [3] | Potency [6] | Potency [19] | Potency [7] | Potency [8] | Potency [9] | Potency [10] | Potency [11] | max response [12] -13.1% | Potency [13] | Potency [14] | Potency [15] | Potency [16] | Potency [17] | outcome [18]

CCCCC(CC)CO[N+](=O)[O-] (centres undefined)
inactive: Potency [1] | Potency [2] | outcome [3] | Potency [6] | Potency [7] | Potency [8] | Potency [9] | Potency [10] | Potency [11] | max response [12] -1.82% | Potency [14] | Potency [15] | Potency [16] | Potency [17] | outcome [18]

O=C(O)CCCOc1ccc(Cl)cc1Cl
inactive: Potency [1] | Potency [2] | outcome [3] | Potency [6] | Potency [19] | Potency [7] | Potency [8] | Potency [9] | Potency [10] | Potency [11] | max response [12] 28.1% and -0.413% | Potency [13] | Potency [14] | Potency [15] | Potency [16] | Potency [17] | outcome [18]

CCOP(=S)(OCC)Oc1ccc(S(C)=O)cc1 (centres undefined)
inactive: Potency [1] | Potency [2] | outcome [3] | Potency [4] | activity change, positive = activation [5] -5.68% | Potency [6] | Potency [7] | Potency [8] | Potency [9] | Potency [10] | Potency [11] | max response [12] 6.56% | Potency [13] | Potency [14] | Potency [15] | Potency [16] | Potency [17] | outcome [18]

COc1ccc(C(O)(c2cncnc2)C2CC2)cc1 (centres undefined)
inactive: Potency [1] | Potency [2] | outcome [3] | Potency [4] | activity change, positive = activation [5] 1.33% | Potency [6] | Potency [19] | Potency [7] | Potency [8] | Potency [9] | Potency [10] | Potency [11] | max response [12] 0.605% | Potency [13] | Potency [14] | Potency [15] | Potency [16] | Potency [17] | outcome [18]

O=C(O)C(F)(F)C(F)(F)C(F)(F)C(F)(F)C(F)(F)C(F)(F)C(F)(F)C(F)(F)F
inactive: Potency [2] | outcome [3] | Potency [20] | Potency [19] | Potency [7] | Potency [8] | Potency [9] | Potency [10] | Potency [13] | Potency [14] | Potency [16] | Potency [17] | outcome [18]
active: Potency [1] 8.71 µM

CCC1(CC)C(=O)NC(=O)NC1=O
inactive: Potency [1] | Potency [2] | outcome [3] | Potency [6] | Potency [19] | Potency [7] | Potency [8] | Potency [9] | Potency [10] | Potency [11] | max response [12] 0.988% | Potency [13] | Potency [14] | Potency [15] | outcome [18]

C=CCc1ccc(OC(=O)Cc2ccccc2)c(OC)c1
inactive: Potency [1] | Potency [2] | outcome [3] | Potency [20] | Potency [6] | Potency [7] | Potency [8] | Potency [9] | Potency [11] | Potency [13] | Potency [14] | Potency [15] | Potency [16] | outcome [18]

OCC1CO1 (centres undefined)
active: Potency [16] 44.4 µM
inactive: Potency [1] | Potency [2] | outcome [3] | Potency [6] | Potency [19] | Potency [7] | Potency [8] | Potency [9] | Potency [10] | Potency [11] | max response [12] 0.843% and 1.08% | Potency [13] | Potency [15] | outcome [18]

CCOP(=S)(S)OCC
inactive: Potency [1] | Potency [2] | outcome [3] | Potency [4] | activity change, positive = activation [5] -3.44% | Potency [6] | Potency [7] | Potency [8] | Potency [9] | Potency [10] | Potency [11] | max response [12] 2.46% | Potency [13] | Potency [14] | Potency [15] | Potency [16] | Potency [17] | outcome [18]

COP(=O)(OC)OC(Br)C(Cl)(Cl)Br (centres undefined)
inactive: Potency [2] | outcome [3] | Potency [20] | Potency [6] | Potency [7] | Potency [8] | Potency [11] | Potency [14] | Potency [15] | Potency [16] | outcome [18]
active: Potency [1] 43.6 µM

CCCCCCCCCCCCCCCl
inactive: Potency [1] | Potency [2] | outcome [3] | Potency [6] | Potency [19] | Potency [7] | Potency [8] | Potency [9] | Potency [10] | Potency [11] | max response [12] 1.34% | Potency [13] | Potency [14] | Potency [15] | Potency [16] | Potency [17] | outcome [18]

CCN(C(C)=O)c1cccc(-c2ccnc3c(C#N)cnn23)c1
inactive: Potency [1] | Potency [2] | outcome [3] | Potency [6] | Potency [19] | Potency [7] | Potency [8] | Potency [9] | Potency [10] | Potency [11] | max response [12] -13.6% | Potency [13] | Potency [14] | Potency [15] | Potency [16] | Potency [17] | outcome [18]
